We go through 37 compounds from PubChem BioAssay (NCI).

Each structure is given as a SMILES string. About 83,000 compounds went through this panel and 20% of them were active in at least one assay; those are over-represented in the sample as a whole.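 Step 1: grow cells in 96-well plates. Step 2: add test compound at a single concentration. Step 3: incubate 48 h. Step 4: record percent growth.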 Values without a mark were called inactive. The source made the active and inactive calls. How the source made its calls: active means growth percent below 10; inactive means the rest.

The subject of the assay is MDA-MB-468 breast. Kind of assay: NCI-60 one-dose screen, 48 h (100 = growth as untreated, 0 = no growth, -100 = all killed). To be noted: 10 µM unless noted.
Take `Oc1ccc(Cl)cc1Sc1cc(Cl)ccc1O`: the growth was 22%.

Consider `Nc1c(C(=O)Nc2cccc3ccccc23)sc2nc3c(cc12)CCCC3`, for which the growth was 35%.

Take `COc1cc(/C=N/NC(=O)c2ccc(C)nc2)cc(OC)c1OC`: the growth was 98.5%.

`O=C(Nc1ccc2cc3ccc(NC(=O)N4CCCCCC4)cc3nc2c1)N1CCCCCC1`: the growth is -48.5% (active).

As for `CC(C)(C)CC(C)(C)c1ccc(O)c(Cc2ccc(Cl)cc2Cl)c1`, the growth is -88.6% (active).

Take `O=C(CN1C(=O)/C(=C\c2ccc(Cl)cc2)SC1=S)Nc1ncc(Cc2ccc(Cl)cc2)s1`: the growth is 108%.

As for `N#C/C(=C\c1ccc(-c2ccccc2)o1)c1nc(-c2ccco2)cs1`, the growth is -32.4% (active).

For the compound `COc1ncc2cc1NS(=O)(=O)c1cccc(c1)C(=O)NCC1=CC=C(S1)c1ncnc3c1SC2=C3C`, the growth was -34.5% (active).

As for `COc1cc(/C=C/C(=O)c2ccc(Oc3ncnc4ccccc34)cc2)cc(OC)c1OC`, the growth was 13.8%.

Take `N=C(N)c1ccc(OCCSCCOc2ccc(C(=N)N)cc2)cc1`: the growth was 40.1%.

As for `O=S(=O)(O)CCI`, the growth was 91.8%.

For `O=P(O)(O)OCC1OC(n2cnc3c(NCc4ccco4)ncnc32)C(O)C1O` (configuration not stated), the growth is -67% (active).

With `CCNC(=O)Oc1ccc(/C(=C(/C)c2ccc(Cl)cc2)c2ccc(OCCN3CCCCCC3)cc2)cc1`, the growth was 4.44% (active).

Consider `Cn1c(=O)c(F)c(Nc2ccc(I)cc2F)c2c(=O)n(C[C@@H](O)CO)cnc21`, for which the growth is 77.9%.

Consider `Cc1ccc(O)c(NC(=O)c2cccc(Nc3ccnc(C(F)(F)F)c3)c2)c1`, for which the growth was 46%.

Consider `S=c1[nH]nc2sc3ccccc3n12`, for which the growth was 122%.

Regarding `O=c1[nH]c(CN2CCN(c3ccccc3)CC2)nc2c(Br)cc(Br)cc12`, the growth is 114%.

For `O=S(=O)(c1ccc(N/N=C\c2ccccc2)cc1)c1ccc(N/N=C/c2ccccc2)cc1`, the growth is 61%.

With `O=C1c2ccccc2C(=O)c2cc(Cn3c[n+](Cc4ccc5ccccc5c4)c4ccccc43)ccc21`, the growth is -27.6% (active).

Take `C=CCC(=O)N[C@H](/C=C/C(=O)O)Cc1ccc(-c2cc(Cl)cc(Cl)c2)cc1`: the growth is 101%.

In the case of `CC(C)(C)c1ccc2oc(=O)n(SC(Cl)(Cl)Cl)c2c1`, the growth was 126%.

For the compound `COc1cc2ncnc(Oc3ccc(NC(=O)Nc4ccc(CN5CCOCC5)c(C(F)(F)F)c4)c4ccccc34)c2cc1OC`, the growth was -12.3% (active).

Turning to `CCC(=O)Nc1ccc(-c2nc(-c3cccc(O)c3)c(-c3ccnc(Br)c3)[nH]2)cc1`, the growth is 30.5%.

For the compound `O=C(O)c1cn(C2CC2)c2cc(N3CCN(Cc4nc5c(cnn5-c5ccc([N+](=O)[O-])cc5)c(=O)[nH]4)CC3)c(F)cc2c1=O`, the growth is 103%.

For the compound `C=C(C)[C@@H]1CC[C@]2(C)[C@H](CC=C3[C@@H]4CC(C)(C)CC[C@]4(C=O)CC[C@]32C)[C@@]1(C)CCCN`, the growth is 51.3%.

For `O=C1NC(=S)NC(=O)C1=Cc1cn(Cc2ccccn2)c2ccccc12`, the growth is -40.6% (active).

`COc1ccccc1NC(=O)c1cc2cc(Br)ccc2cc1O`: the growth was -9.27% (active).

On to `COC(=O)[C@]12CC[C@@H](C)[C@H](C)[C@@H]1C1=CC[C@@H]3[C@@]4(C)C=C(O)C(=O)C(C)=C4CC[C@@]3(C)[C@]1(C)CC2`, for which the growth was 10.6%.

Turning to `CN(C)c1ccc(C(c2ccc(O)cc2)c2ccc(N(C)C)cc2)cc1`, the growth was 1.1% (active).

Take `CCN(CC)CCOc1ccc(C(=C(c2ccccc2)C2CCCC2)c2ccc(OCCN(CC)CC)cc2)cc1`: the growth was -77.5% (active).

On to `Oc1cccc(CCc2ccc(Oc3cc(CCc4cccc(O)c4)cc(O)c3O)cc2)c1`, for which the growth was 82.5%.

As to `CCOC(=O)C1=C(C)NC(=O)NC1c1c(Cl)n(-c2ccccc2)c2ccccc12` (configuration not stated), the growth is 58.3%.

Take `COc1ccc2oc(=O)cc(C3c4ccc([nH]4)C(c4cc(=O)oc5ccc(OC)cc45)c4ccc([nH]4)C(c4cc(=O)oc5ccc(OC)cc45)c4ccc([nH]4)C(c4cc(=O)oc5ccc(OC)cc45)c4ccc3[nH]4)c2c1` (configuration not stated): the growth was -38.6% (active).

Turning to `COC(=O)[C@H](CC(C)C)NC(=O)NC(=O)NC(=O)CI`, the growth is 75.9%.

Take `O=C1Nc2ccccc2/C1=C/c1cccn1CCCCCn1c2ccccc2c(=O)c2ccccc21`: the growth was 37.6%.

As to `Oc1c(C(Nc2ccccc2Br)c2ccccc2)ccc2cccnc12` (configuration not stated), the growth is -4% (active).

`CC1=C[C@@H]2c3c(c(O)c(O)c4oc5cc(O)cc(O)c5c(=O)c34)[C@@H](c3cc(O)c(O)c4oc5cc(O)cc(O)c5c(=O)c34)[C@@H]2C(C)(C)C1`: the growth was -19.5% (active).
